In PubChem BioAssay (NCI) one finds growth data, which are given here for 8 compounds.

Among the test systems are HCT-15 colon; HT29 colon; SNB-75 CNS; SNB-19 CNS; U251 CNS; PC-3 prostate; SK-MEL-5 melanoma; UACC-62 melanoma; LOX IMVI melanoma; SK-MEL-28 melanoma; SK-MEL-2 melanoma; SN12C renal; UO-31 renal; TK-10 renal; ACHN renal; CAKI-1 renal; A498 renal; CCRF-CEM leukemia; MOLT-4 leukemia; EKVX NSCLC.
Common to all, as to experiment: NCI-60 one-dose screen, 48 h (100 = growth as untreated, 0 = no growth, -100 = all killed)
Holding throughout (conditions): 10 µM unless noted

This is part of a sample that, as a whole, favours compounds with a hit. Of some 83,000 tested, about 20% had one in any assay.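 Growth was measured after 48 h exposure to one concentration of compound in 96-well plates. Values under 10 count as active.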 Values without a mark were called inactive. The source made the active and inactive calls.

Take `Clc1ccccc1Nc1ccc2nnc(-c3ccncc3)n2n1`: the growth was 91.8% with HCT-15 colon; 99.2% in the experiment with HT29 colon; 96.2% with SNB-75 CNS; 107% in the experiment with SNB-19 CNS; 97.4% in the experiment on U251 CNS; 75.7% with PC-3 prostate. Besides, the growth is 97.9% with SK-MEL-5 melanoma; 98.4% with UACC-62 melanoma; 96.1% in the experiment with LOX IMVI melanoma; 122% in the experiment with SK-MEL-28 melanoma; 100% in the experiment with SK-MEL-2 melanoma; 87% in the experiment on SN12C renal. Also, the growth was 89.5% in the experiment on UO-31 renal; 76.8% with TK-10 renal; 96.6% with ACHN renal; 86.1% with CAKI-1 renal; 72.8% with A498 renal; 79.1% in the experiment with CCRF-CEM leukemia. Also, the growth with MOLT-4 leukemia was 89.6%.

As for `CCOC(=O)C(CC(c1ccccc1)N1CCCCC1)[N+](=O)[O-]` (centres undefined), the growth with HCT-15 colon was 74.9%; in the experiment on HT29 colon, 95.4%; with SNB-75 CNS, 86%; in the experiment on SNB-19 CNS, 89.5%; in the experiment on U251 CNS it was 73.7%; in the experiment with PC-3 prostate, 67.2%. Also, the growth is 91.2% with SK-MEL-5 melanoma; 59.9% in the experiment on UACC-62 melanoma; 63.8% with LOX IMVI melanoma; 98.8% in the experiment with SK-MEL-28 melanoma; 88.5% with SK-MEL-2 melanoma; 76.9% with SN12C renal. The growth in the experiment with UO-31 renal is 46.2%; in the experiment on TK-10 renal, 112%; in the experiment on ACHN renal it was 72.6%; in the experiment on CAKI-1 renal, 103%; in the experiment with A498 renal it was 88.4%; in the experiment with CCRF-CEM leukemia, 49.5%. Further, in the experiment on MOLT-4 leukemia, the growth is 63.7%.

With `COc1ccc(-c2nc3sc(C)nn3c2-c2nc3cc(C)c(C)cc3[nH]2)cc1`, the growth in the experiment with HCT-15 colon is 80.6%; in the experiment on HT29 colon, 99.2%; with SNB-75 CNS it was 87.1%; with SNB-19 CNS it was 110%; in the experiment with U251 CNS, 103%; in the experiment with PC-3 prostate, 86%. In addition, the growth with SK-MEL-5 melanoma was 93%; in the experiment with UACC-62 melanoma, 88.5%; in the experiment on LOX IMVI melanoma it was 94.8%; in the experiment on SK-MEL-28 melanoma, 96%; in the experiment on SK-MEL-2 melanoma it was 104%; in the experiment with SN12C renal, 87.5%. For the same compound, the growth with UO-31 renal was 85.9%; in the experiment on TK-10 renal, 118%; with ACHN renal it was 89.7%; in the experiment on CAKI-1 renal it was 89.8%; in the experiment on A498 renal, 102%; with CCRF-CEM leukemia, 85.9%. In addition, the growth with MOLT-4 leukemia is 78.1%.

`CCOC(=O)c1[nH]c2cc(Cl)ccc2c1[C@@H](C(=O)NC(C)(C)C)N(CC)C(=O)CCCCC#Cc1cccc2c1CN(C1CCC(=O)NC1=O)C2=O` (some centres undefined): the growth was -2.23% (active) in the experiment with HCT-15 colon; 8.65% (active) in the experiment on HT29 colon; 0.961% (active) in the experiment with SNB-75 CNS; 28.2% with SNB-19 CNS; 27.8% with U251 CNS; 11.7% in the experiment with PC-3 prostate. In addition, the growth is -53.4% (active) in the experiment on SK-MEL-5 melanoma; 27.2% with UACC-62 melanoma; 8.52% (active) in the experiment with LOX IMVI melanoma; 29.6% in the experiment on SK-MEL-28 melanoma; -13.2% (active) with SK-MEL-2 melanoma; 24.4% in the experiment on SN12C renal. Further, the growth in the experiment with UO-31 renal is 0.0319% (active); in the experiment with TK-10 renal, 34.3%; in the experiment on ACHN renal, 13%; with CAKI-1 renal it was 7.95% (active); in the experiment with CCRF-CEM leukemia, 13.7%; in the experiment on MOLT-4 leukemia, 10.1%.

Consider `O=c1[nH]c(=S)c2c(n1CCCO)CCC2`, for which the growth in the experiment with HCT-15 colon is 101%; in the experiment with HT29 colon, 104%; with SNB-75 CNS it was 88%; with SNB-19 CNS, 102%; with U251 CNS, 101%; in the experiment with PC-3 prostate, 103%. The growth with SK-MEL-5 melanoma is 101%; in the experiment with UACC-62 melanoma, 97.2%; in the experiment with LOX IMVI melanoma, 96.5%; in the experiment on SK-MEL-28 melanoma, 111%; in the experiment with SK-MEL-2 melanoma, 99.8%; with EKVX NSCLC, 91.2%. Further, the growth with SN12C renal is 99.7%; in the experiment with UO-31 renal, 89.9%; in the experiment on ACHN renal, 103%; in the experiment with CAKI-1 renal it was 93.2%; in the experiment on MOLT-4 leukemia, 104%.

Consider `COc1ccc(-c2nc3sccn3c2/C=C/C(=O)c2cc(OC)c(OC)c(OC)c2)cc1OC`, for which the growth in the experiment with HCT-15 colon was 22%; in the experiment on HT29 colon it was 4.2% (active); with SNB-75 CNS, -8.25% (active); in the experiment on SNB-19 CNS, 28.5%; in the experiment with U251 CNS it was 10%; with PC-3 prostate it was 22.6%. In addition, the growth with SK-MEL-5 melanoma is 5.76% (active); with UACC-62 melanoma, 15.3%; with LOX IMVI melanoma, 9.65% (active); in the experiment with SK-MEL-28 melanoma, 53.2%; in the experiment with SK-MEL-2 melanoma it was -7.87% (active); in the experiment on EKVX NSCLC, 34.3%. In addition, the growth in the experiment on UO-31 renal is 14%; with TK-10 renal, 82.6%; with ACHN renal, 21.4%; in the experiment on CAKI-1 renal, 3.29% (active); in the experiment on A498 renal, -2.58% (active); in the experiment with CCRF-CEM leukemia it was 21.6%. The growth with MOLT-4 leukemia is 31.4%.

As for `CC(=O)Nc1ccc(S(=O)(=O)N/N=C\c2ccc(Cl)c(Cl)c2)cc1`, the growth is 118% in the experiment with HCT-15 colon; 102% with HT29 colon; 81.7% in the experiment on SNB-75 CNS; 103% in the experiment with SNB-19 CNS; 95.5% with U251 CNS; 83.6% in the experiment on PC-3 prostate. The growth in the experiment on SK-MEL-5 melanoma was 104%; in the experiment with UACC-62 melanoma it was 99.2%; with LOX IMVI melanoma, 98.7%; in the experiment on SK-MEL-28 melanoma it was 115%; with SK-MEL-2 melanoma, 90.6%; in the experiment with EKVX NSCLC, 99.7%. The growth in the experiment with SN12C renal is 99.1%; in the experiment on TK-10 renal, 93.2%; in the experiment on ACHN renal, 98.5%; in the experiment on CAKI-1 renal it was 91.5%; in the experiment on A498 renal it was 72.7%; in the experiment on CCRF-CEM leukemia, 92.8%. In addition, the growth in the experiment on MOLT-4 leukemia was 100%.

Take `COc1ccc(/C=C(\C#N)c2ccc(OC)cc2)cc1`: the growth was 66.2% with HCT-15 colon; 35.6% with HT29 colon; 76% in the experiment on SNB-75 CNS; 80.5% in the experiment with SNB-19 CNS; 48.8% in the experiment with U251 CNS; 73.7% with PC-3 prostate. The growth in the experiment on SK-MEL-5 melanoma is 32%; in the experiment with UACC-62 melanoma, 54.5%; with LOX IMVI melanoma it was 48.3%; in the experiment with SK-MEL-28 melanoma it was 80.6%; in the experiment with SK-MEL-2 melanoma, 54.4%; with EKVX NSCLC it was 92.2%. Moreover, the growth with SN12C renal was 67.5%; with TK-10 renal, 76.7%; in the experiment with ACHN renal, 88.3%; with CAKI-1 renal it was 64.7%; with A498 renal, 46.6%; with CCRF-CEM leukemia, 55.6%. The growth in the experiment with MOLT-4 leukemia was 56.9%.
